Measurements taken from paper PMC5540273 (PLoS ONE, 2017).

Legend:
Conditions in all cases: concentration: 1 μM,replicates: in singlicate; n = 1
[1] = tested on: PLK2
[2] = tested on: PLK3
[3] = tested on: PLK4
[4] = tested on: PRKCD
[5] = tested on: PRKCE
[6] = tested on: PRKCH
[7] = tested on: PRKCI
[8] = tested on: PRKCQ
[9] = tested on: PRKD1
[10] = tested on: PRKD2
[11] = tested on: PRKD3
[12] = tested on: PRKG1
[13] = tested on: PRKG2
[14] = tested on: T1, PRKR
T1 construct: gene EIF2AK2

[15] = tested on: PRKX
[16] = tested on: PRP4
[17] = tested on: T2, PYK2
T2 construct: gene PTK2B

[18] = tested on: QSK
[19] = tested on: RAF1
[20] = tested on: RET
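Further: KINOMEscan kinase panel screen.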

| SMILES | %Inh [1] [%] | %Inh [2] [%] | %Inh [3] [%] | %Inh [4] [%] | %Inh [5] [%] | %Inh [6] [%] | %Inh [7] [%] | %Inh [8] [%] | %Inh [9] [%] | %Inh [10] [%] | %Inh [11] [%] | %Inh [12] [%] | %Inh [13] [%] | %Inh [14] [%] | %Inh [15] [%] | %Inh [16] [%] | %Inh [17] [%] | %Inh [18] [%] | %Inh [19] [%] | %Inh [20] [%] |
| --- | --- | --- | --- | --- | --- | --- | --- | --- | --- | --- | --- | --- | --- | --- | --- | --- | --- | --- | --- | --- |
| Cc1occc1-c1nc(N)c(OC[C@@H](N)Cc2c[nH]c3ccccc23)cc1-c1cc2c(C)n[nH]c2cn1 [GSK1660450] | 65 | 52 | 0 | 100 | 99.6 | 95.7 | 34 | 100 | 93.3 | 97.4 | 100 | 78 | 96.2 | 0 | 79 | 0 | 0 | 90.4 | 0 | 23 |
| Nc1nc(Nc2ccccc2)cc(-c2ccc3c(N)n[nH]c3c2)n1 [GSK2225749] | 0 | 0 | 6 | 8 | 0 | 0 | 20 | 0 | 0 | 0 | 0 | 12 | 45 | 3 | 57 | 60 | 0 | 0 | 0 | 6 |
| CN(C)CCOc1ccc(-c2cc(-c3c[nH]nc3-c3ccccn3)ccn2)cc1 [GW835314] | 21 | 0 | 2 | 23 | 11 | 8 | 14 | 100 | 89 | 96.1 | 91.5 | 0 | 12 | 0 | 0 | 0 | 0 | 9 | 28 | 36 |
| O=C(NCCCN1CCOC1=O)c1cnc(NCc2cc(Cl)ccc2Cl)nc1NC1CCCC1 | 0 | 4 | 17 | 3 | 14 | 8 | 23 | 0 | 23 | 0 | 0 | 13 | 21 | 4 | 0 | 1 | 0 | 0 | 7 | 22 |
| Cl.Oc1cc(-c2nc(-c3ccccc3)[nH]c2-c2ccncc2)ccc1Cl [SB-386023] | 33 | 12 | 17 | 0 | 13 | 1 | 0 | 8 | 0 | 2 | 0 | 15 | 0 | 0 | 0 | 0 | 6 | 33 | 97.9 | 66 |
| CCN(CC)CCOc1ccc(Nc2ncc3cc(-c4c(Cl)cccc4Cl)c(=O)n(C)c3n2)cc1 [SB-601273] | 27 | 52 | 30 | 0 | 22 | 0 | 26 | 27 | 93.3 | 93.6 | 100 | 0 | 9 | 18 | 0 | 31 | 56 | 95.6 | 97 | 100 |
| Cl.Cl.Nc1nc(-c2ccc3c(N)n[nH]c3c2)cc(N2CCCC(NC(=O)c3ccccc3)C2)n1 (stereo not drawn) [GSK2286775] | 0 | 1 | 16 | 0 | 10 | 0 | 24 | 18 | 0 | 0 | 0 | 0 | 38 | 5 | 83 | 36 | 15 | 0 | 9 | 0 |
| Cl.Cl.NC[C@H](Cc1ccc(C(F)(F)F)cc1)NC(=O)c1cc(Br)c(-c2ccnc3[nH]ccc23)s1 [GSK1487252] | 0 | 0 | 8 | 97.3 | 97.5 | 98 | 17 | 88 | 83 | 57 | 81 | 98.1 | 98.7 | 0 | 96 | 22 | 13 | 14 | 10 | 74 |
| CC(C)Nc1cc(-c2ccc3c(N)n[nH]c3c2)nc(N)n1 [GSK2221681] | 0 | 0 | 0 | 0 | 0 | 0 | 11 | 12 | 0 | 0 | 0 | 0 | 42 | 0 | 79 | 7 | 0 | 0 | 0 | 0 |
| C[C@@H](Oc1cc(-c2cnn(C3CCNCC3)c2)cnc1N)c1c(Cl)ccc(F)c1Cl | 17 | 17 | 88 | 20 | 2 | 0 | 24 | 26 | 61 | 31 | 63 | 0 | 3 | 26 | 35 | 0 | 80 | 0 | 0 | – |
| Cc1cc(C(=O)Nc2ccc(Oc3ccc4nc(NC(=O)C5CC5)cn4n3)cc2)nn1-c1ccccc1 | 0 | 0 | 0 | 9 | 0 | 0 | 44 | 0 | 0 | 0 | 0 | 8 | 6 | 18 | 0 | 0 | – | 0 | 75 | 81 |
| CNC(=O)c1ccccc1Sc1ccc2c(/C=C/c3ccccn3)n[nH]c2c1 | 40 | 34 | 97.7 | 4 | 58 | 0 | 9 | 3 | 0 | 8 | 0 | 0 | 0 | 0 | 9 | 0 | 20 | 0 | 3 | – |
| C=CC(=O)Nc1cc2c(Nc3ccc(F)c(Cl)c3)ncnc2cc1OCCCN1CCOCC1 [GW781483] | 0 | 0 | 26 | 0 | 30 | 0 | 0 | – | 0 | 0 | 0 | 0 | 31 | 0 | 0 | 0 | 1 | 1 | 0 | 38 |
| Cc1cc2cn[nH]c2cc1-c1cccc2c(N)c(C(N)=O)nnc12 | 5 | 0 | 51 | 5 | 4 | 7 | 23 | 21 | 86 | 89 | 84 | 0 | 23 | 2 | 20 | 6 | 27 | 15 | 0 | 19 |
